# A selection: hits, their analogues and other compounds. The true share with any hit is near 0.96%.
# TRHR PAM = qHTS for Small Molecule Agonists and Allosteric Enhancers of Human TRH Receptor: Primary Screen for Enhancers | Thyrotropin-releasing hormone receptor (Homo sapiens), P34981 | TRHR cells, fluo-8 calcium fluorescence, EC20 TRH enhancement | enhancement, % at 2 µM | hit rate 0.66% among 360,000; in the data active = enhancement above about 30%; note: 0% is about no effect
#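 TRHR-expressing cells loaded with fluo-8 calcium dye were read kinetically (ex 480/em 530) during compound addition, then stimulated with an EC20 of TRH (10 nM final). Enhancement of the Gq-mediated intracellular calcium response was scored.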
# TRPML1 inh = qHTS for Inhibitors of the Human Mucolipin Transient Receptor Potential 1 (TRPML1); TRPML1-inducible cells, Ca2+ dye fluorescence, FDSS; hits give low values; inhibition of EC80 agonist-evoked calcium signal; AID 624415, 2012; activity change, negative = inhibition, % (test concentration not listed); hit rate 0.02% among 390,000; in the data active = activity change below about -50%; inconclusive = between about -30% and that limit;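 note: stimulus is agonist 54-4 at its EC80 concentration; % is set by controls: 0 for no effect and ±100 for the full control effect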
# Target sequence (Q9GZU1 whole entry, looked up): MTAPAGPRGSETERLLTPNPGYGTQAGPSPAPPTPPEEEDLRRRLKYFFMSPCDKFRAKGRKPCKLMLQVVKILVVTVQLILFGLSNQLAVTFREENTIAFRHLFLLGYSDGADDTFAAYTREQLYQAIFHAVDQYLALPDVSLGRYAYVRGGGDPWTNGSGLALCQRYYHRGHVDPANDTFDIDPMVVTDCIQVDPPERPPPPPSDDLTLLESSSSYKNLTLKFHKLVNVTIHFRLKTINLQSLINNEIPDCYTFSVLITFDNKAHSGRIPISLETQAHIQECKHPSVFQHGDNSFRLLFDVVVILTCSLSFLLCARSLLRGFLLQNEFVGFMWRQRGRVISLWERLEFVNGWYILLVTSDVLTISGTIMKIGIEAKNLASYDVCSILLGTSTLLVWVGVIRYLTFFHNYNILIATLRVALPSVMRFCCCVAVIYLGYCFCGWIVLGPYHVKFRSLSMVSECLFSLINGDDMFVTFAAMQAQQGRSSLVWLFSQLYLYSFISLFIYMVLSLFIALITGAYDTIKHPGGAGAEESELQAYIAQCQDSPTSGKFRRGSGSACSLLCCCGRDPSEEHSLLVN
#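 TRPML1-DL cells, Tet-induced overnight (~16 h, 37 °C) at 1,500 cells/well, were loaded with Ca8 no-wash dye plus quencher for 45-90 min at room temperature. Compounds were pinned during FDSS kinetic reading; agonist 54-4 at EC80 (4 uM final) then added.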
# TRHR agonist = qHTS for Small Molecule Agonists and Allosteric Enhancers of Human TRH Receptor: Primary Screen for Agonists | Thyrotropin-releasing hormone receptor (Homo sapiens), P34981 | TRHR cells, calcium flux fluo-8, FDSS agonist mode | activation, % at 2 µM | hit rate 0.18% among 360,000 | AID 493084, 2011; in the data active = activation above about 30%; note: 0% is about no effect
#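 TRHR-expressing cells, plated overnight in medium with 10% serum, were loaded with fluo-8 calcium dye at room temperature. After a 10 s baseline, library compound was pin-added and calcium release was recorded kinetically (ex 480/em 530) as agonist response.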
# TRPV1 agonist = HTS Assay for Compounds that Act as Agonists of the Vanilloid Receptor 1; Transient receptor potential cation channel subfamily V member 1 (Homo sapiens), Q8NER1; TRPV1-expressing cells, Fluo-8 calcium influx, agonist mode; activation, % at 8.33 µM; hit rate 0.19% among 320,000; AID 540275, 2011; in the data active = activation above about 80%; inconclusive = between about 30% and that limit; note: 0% is about no effect
#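 Fluo-8 calcium influx in TRPV1-expressing cells, kinetic read (ex 480/em 520 nm). Compound added and read 3 min for agonist activity, followed by capsaicin at EC20 final and 2 min further read for enhancement.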
# TRPML1 ag = qHTS for Agonists of the Human Mucolipin Transient Receptor Potential 1 (TRPML1) | Mucolipin-1 (Homo sapiens), Q9GZU1 | TRPML1-expressing cells, Ca2+ dye fluorescence, FDSS | activation, % (no concentration beside the values) | hit rate 0.12% among 410,000 | AID 624414, 2012; in the data active = activation above about 50%; inconclusive = mostly about 30% to 49%; note: 0% is about no effect
#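 Cells: TRPML1-DL, 1X Tet inducer, ~16 h at 37 degrees C/5% CO2. Dye: ABD Ca8 no-wash + quencher, 45-90 min RT. Read: 10 s baseline, compound add, 110 s agonist phase; 54-4 EC80 (4uM final), 110 s antagonist phase.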
# TRPV1 PAM = HTS Assay for Compounds that Act as Potentiators of the Vanilloid Receptor 1. TRPV1-expressing cells, Fluo-8 calcium influx, capsaicin EC20 potentiation. hit rate 0.02% among 320,000. Transient receptor potential cation channel subfamily V member 1 (Homo sapiens), Q8NER1. potentiation, % at 8.33 µM; in the data active = potentiation above about 80%; inconclusive = between about 30% and that limit; note: 0% is about no effect
#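 Fluo-8 calcium influx in TRPV1-expressing cells, kinetic read (ex 480/em 520 nm). Compound added and read 3 min for agonist activity, followed by capsaicin at EC20 final and 2 min further read for enhancement.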
# The depositor's hits bear a star; ? = inconclusive; . = no result given.
SMILES,TRHR PAM,TRPML1 inh,TRHR agonist,TRPV1 agonist,TRPML1 ag,TRPV1 PAM
Fc1ccccc1-c1ccc(-c2nc3ccc(Cl)cn3c2Nc2ccc(Cl)cc2)o1,.,.,.,.,1.2,.
N#C/C(=C(/O)c1ccc(F)cc1)c1nc2ccccc2s1,-3.1,12.0,1.5,-0.2,0.4,11.7
O=C(Cc1ccccc1)Nc1ccc(N2CCCC2)cc1,-0.6,-13.0,0.3,-0.5,0.2,-1.9
COc1ccccc1NC(=O)CN(c1ccccc1C)S(C)(=O)=O,-1.7,12.0,-0.1,6.6,0.3,-4.4
Cc1ccccc1CNS(=O)(=O)c1c(C(=O)N2CCCC2)c(C)n(C)c1C,34.8*,-9.8,-0.2,-5.5,-0.1,6.6
Cc1ccccc1C1CC(c2ccc(Br)cc2)Nc2nc(N)nn21 (stereo not given),40.2*,-3.9,1.0,-1.2,4.3,2.3
S=c1[nH]nc(-c2n[nH]c3c2CCC3)n1/N=C/C=C/c1ccco1,39.2*,0.4,-1.1,.,-1.0,.
Cc1ccc(NC(=O)COc2ccccc2C(=O)Nc2ccccc2)cc1,.,.,.,.,-0.2,.
O=C(COC(=O)c1cc(=O)[nH]c2ccc(Br)cc12)c1ccccc1,32.9*,8.8,-2.4,0.6,5.7,13.5
Cn1nnnc1Sc1ncnc2scc(-c3ccc(C(=O)OC(C)(C)C)cc3)c12,3.6,.,0.0,.,.,.
CCCCN(Cc1cc2cc(C)ccc2[nH]c1=O)C(=O)c1ccccn1,30.3*,-7.4,-0.5,-1.7,-0.4,-0.9
Cc1ccc(S(=O)(=O)/N=C2/NC(=O)/C(=C/c3cc([N+](=O)[O-])ccc3O)S2)cc1,19.6,0.9,0.3,-0.5,67.3*,0.4
Cc1cc(Cn2cnc3c(cnn3C(C)(C)C)c2=O)ccc1F,.,-21.9,.,.,0.7,.
O=[N+]([O-])c1ccc(/C=C2\C=C(C(O)c3ccc([N+](=O)[O-])cc3)c3ccccc32)cc1 (stereo not given),.,.,.,.,-0.3,.
CCN(CC)C(=O)c1ccc2c(c1)N(Cc1ccccc1)C(=O)CS2=O (stereo not given),32.9*,6.2,0.4,-4.2,0.1,15.8
O=C1C2C3C=CC(C3)C2C(=O)N1CCCCCCN1C(=O)C2C3C=CC(C3)C2C1=O (stereo not given),32.0*,-11.2,-0.3,18.7,1.2,-1.5
CCOc1ccc(S(=O)(=O)N2CCN(S(=O)(=O)c3ccc(C(C)=O)cc3)CC2)cc1,-5.7,-8.8,-0.7,-0.7,-0.2,-3.7
CC(C)N1CN=C(Nc2nc3ccccc3o2)NC1,31.0*,-2.6,0.4,-1.3,-0.7,1.9
CCOc1ccc(NC(=O)COC(=O)c2ccccc2OCC(=O)N(C)C)cc1,.,.,.,.,-0.7,.
N#C/C(=N\O)c1nc2ccccc2s1,31.5*,0.5,0.5,0.1,-0.3,5.5
COc1ccc2oc(C(=O)OCC(=O)N3C(C)CCCC3C)c(C)c2c1 (stereo not given),32.9*,48.9,-0.3,7.7,0.6,-3.0
Cc1ccnc2ncccc12,.,.,.,.,-0.3,.
O=C(NNC(=O)c1ccc(Br)o1)c1ccc(NS(=O)(=O)c2cccs2)cc1,.,-8.8,.,.,1.5,.
Cc1cccc(-c2noc(CCC(=O)Nc3ccc(C(N)=O)cc3)n2)c1,-6.1,9.2,-0.4,80.8*,4.1,3.7
CCCCCC[n+]1ccccc1/C=C/c1ccc(N(C)C)cc1,.,-0.8,.,.,69.0*,.
SMILES,TRHR PAM,TRPML1 inh,TRHR agonist,TRPV1 agonist,TRPML1 ag,TRPV1 PAM
CCC1=NN(C(=O)c2ccc(Cl)cc2)C(O)(c2ccccc2)C1 (stereo not given),-10.8,.,0.0,24.2,.,-8.2
Cn1c(=O)c2nc(SCC(=O)Nc3ccc(Cl)c(Cl)c3)n(C)c2n(C)c1=O,-2.4,-2.0,0.2,.,2.1,.
Cc1ccc(/C=N/NC(=O)c2ccc(-n3cnnn3)cc2)cc1,-4.4,3.6,1.7,80.2*,0.6,-10.2
Cc1ccc(/C=N/Nc2cc(C)nc(N3CCOCC3)n2)cc1,2.3,59.8,-0.4,?,1.0,-27.9
COC(=O)C1=C(C)N(Cc2ccccc2)C(=NCC2CC2)N[C@H]1c1ccc(Br)cc1,31.5*,.,4.9,3.8,.,10.4
Nc1cccc(CP(=O)(c2ccccc2)c2ccccc2)c1,31.4*,6.8,0.3,-1.6,2.1,-17.3
c1cncc(-c2nc(NCc3ccc4c(c3)OCO4)c3ccccc3n2)c1,31.6*,-3.0,1.8,2.6,0.9,-2.1
Cc1cnc2c(C)ccc(C)c2c1/C=C/c1ccc(N(C)C)cc1,.,.,.,.,-0.2,.
COc1cc(OC)c(/C=C2\SC(=O)N(CC(=O)Nc3ccccc3F)C2=O)c(OC)c1,-4.2,.,-0.5,3.2,.,7.6
Nc1[nH]c(=S)[nH]c(=O)c1N=O,.,.,.,.,-0.6,.
Clc1ccc2c(ccc[n+]2CCc2ccccc2)c1,.,.,.,.,0.2,.
COc1cc(C(=O)c2ccccc2)c([N+](=O)[O-])cc1OC,-4.4,-4.9,-0.8,-2.2,-0.2,2.4
Cc1nc(NCc2ccco2)c(C#N)c2c1COC(C)(C)C2,-12.4,-8.5,0.1,2.9,-1.1,7.5
CCOC(=O)c1sc(NC(=O)C2c3ccccc3Oc3ccccc32)c(C(=O)OCC)c1C,32.5*,-25.2,-0.5,.,0.0,.
CCCOc1ccc(C(=O)NC(=S)NNC(=O)c2c(-c3ccccc3)noc2C)cc1,-7.4,38.6,47.9*,?,64.7*,-32.2
CC(C)(C)n1ncc2c(=O)n(Cc3cccc(-c4ccccc4)c3)cnc21,.,38.5,.,.,3.8,.
CCOC(=O)C(NC(=O)Nc1ccc(Cl)cn1)(Oc1ccccc1)C(F)(F)F (stereo not given),-0.2,25.5,-0.4,-4.7,-0.5,21.1
Cc1ccc(-c2csc(-c3c[nH]c4ccccc34)n2)c(C)c1,-8.5,-2.3,-1.5,0.2,-1.0,4.8
CN1C(=CC=C2C=C(I)C(=O)C(I)=C2)C(C)(C)c2ccccc21,2.7,-5.3,9.3,18.7,15.5,-9.1
CC(=O)N1CCc2nc3sc(C(=O)c4ccc(F)cc4)c(N)c3c(C(F)(F)F)c2C1,-2.8,-19.9,36.6*,.,?,.
Nc1ncnc2c1[nH]c(=S)n2C1OC(CO)C(O)C1O (stereo not given),.,.,.,.,-1.0,.
O=C(NCc1ccccc1)c1noc2c1CCCCC2,-1.0,2.4,-0.2,23.9,-0.4,-11.2

# Assay outcomes (PubChem)
